# Screens: PubChem BioAssay, National Center for Advancing Translational Sciences (NCATS)
# A selection: hits, their analogues and other compounds. The true share with any hit is near 7.3%.
# HCV inh – inhibitors of hepatitis C virus infection; Huh7.5.1 HCVcc-Cre infection, luciferase reporter, 44 h; Potency, µM (top dose mostly 41.8 µM), without a hit: at the top dose activity change, negative = inhibition, most hits filed as inhibitors; hit rate 3.4% among 340,000; active means well fitted inhibition curve with a large enough effect; inconclusive means small, poorly fitted or top-dose-only effect, or another doubt; inactive means no such curve, though single readings can be large or run the other way; further: potency means the concentration at half of the fitted maximal effect
#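 Whole-lifecycle infectious HCVcc-Cre system; cells 1,000/well, compound then virus (~0.5 moi) added 4 h after plating, 44 h culture. Luciferase read 15 sec following 15 min substrate incubation, room temp.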
# FMDV inh – foot and mouth disease virus antiviral activity. FMDV antiviral cell-based qHTS. AID 1159524. hit rate 1.2% among 410,000. Potency, µM (titrated, usually from 57.9 µM), for inactives: at the top dose activity change, negative = inhibition, usual class: inhibitors; calls by dose curve; tested in HEK293T cells; further: read-out not given here; potency means the concentration at half of the fitted maximal effect; nearly all actives have a fitted effect of over 45% in size
# HCMV inh – blocks human cytomegalovirus replication; HFF cells, HCMV-luciferase reporter, 72 h; active compounds read low; activity change, negative = inhibition, % at 57.5 µM; hit rate 4.5% among 410,000; in the data active means activity change below about -60%; inconclusive means no clear call, values can overlap the other calls; inactive means above about -39%
#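 Luciferase read-out from HCMV-luciferase-infected HFFs (MOI 1 PFU/cell) 72 h post infection at 37C; compounds added after 16 h cell attachment; activity normalized between buffer-only basal and Salinomycin (10uM) inhibitor controls.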
# VACV mCherry inh – inhibitors of vaccinia virus infection (mCherry reporter signal); Vaccinia virus mCherry reporter infection, fluorescence; Potency, µM (series often up to 36.5 µM), without a hit: top-dose activity change, negative = inhibition, hits mostly inhibitors; hit rate 0.63% among 310,000; AID 720579; calls by dose curve; tested in A549 cells; further: potency means the concentration at half of the fitted maximal effect; nearly all actives have a fitted effect of over 35% in size
# VACV Venus inh – inhibitors of vaccinia virus (Venus reporter) | hit rate 0.46% among 330,000 | Vaccinia virus Venus reporter expression, fluorescence | Potency, µM (top dose mostly 36.5 µM), without a hit: at the top dose activity change, negative = inhibition, most hits filed as inhibitors; calls by dose curve; tested in A549 cells; further: potency means the concentration at half of the fitted maximal effect; nearly all actives have a fitted effect of over 30% in size
# * hit, by the source's call; i = inactive; ? = inconclusive; · = not tested or not shown; ! = not active in a repeat. On the % scale 0 is the no-effect control and ±100 the full control effect.
SMILES,HCV inh,FMDV inh,HCMV inh,VACV mCherry inh,VACV Venus inh
COc1ccccc1OCC(=O)Nc1sc2c(c1C(=O)NCC1CCCO1)CCC2 (configuration not stated),0.89µM*,·,?,-16%,-9%
O=Cc1cnc(N2CCN(c3ccccc3)CC2)s1,5%,-2%,14,-10%,-8%
N=c1c2c(n(Cc3ccc(F)cc3)c3c1CCC3)CCC2,8%,-26%,-100*,-29%,-29%
COc1cc(OC)cc(C(=O)Nc2sc3c(c2C(N)=O)CCC3)c1,2µM*,4%,-16,?,?
O=C(CNC(=O)Cc1ccccc1)NCc1cccc(C(F)(F)F)c1,4%,8%,?,-12%,6%
O=C(NCCc1nc(-c2ccccc2Cl)no1)c1ccccc1,-19%,-10%,?,-10%,-5%
Cn1cccc1/C=C1\C(=O)NC(=O)N(Cc2ccccc2)C1=O,11%,-17%,-65*,i,0%
CN(C)c1cc[n+](CC(=O)Nc2ccc(OC(F)F)cc2)cc1,-8%,?,-65*,-14%,-25%
Cc1cnccc1/C=C/c1ccc(N)cc1,·,·,·,-13%,13%
COc1ccc(CN2CCCC(n3cc(C(=O)NC4CCCC4)nn3)C2)c(O)c1 (configuration not stated),·,-20%,·,i,-18%
Cc1c(P(=S)(c2ccccc2)c2ccccc2)[n+]2ccccc2n1CCc1ccccc1,·,?,-98*,·,·
Cn1cc(C(=O)Nc2ccc(C#N)cc2)c2ccccc2c1=O,-8%,-2%,-67*!,14%,0%
COc1cccc(C(=O)Nc2cc(NC(=O)c3cccs3)ccc2C)c1,-15%,16%,-75*,·,·
COc1ccccc1NC(=O)C(C)Sc1nc(-c2ccccc2)cn1N (configuration not stated),-5%,-18%,?,·,·
O=C(CCC(=O)c1cccs1)OCc1ccc([N+](=O)[O-])cc1,21%,-8%,1,·,·
COc1cccc(-n2c(=O)c3c(C)c(C(=O)N(C)C)sc3n(CC(=O)Nc3ccc(C)cc3Cl)c2=O)c1,·,-14%,13,-4%,-11%
COc1ccccc1C(C[N+](=O)[O-])c1c(N)n(C)c(=O)n(C)c1=O (configuration not stated),11µM*,32µM*,-97*,·,·
COc1ccc2c(c1)-c1nc(-n3ncc(C(=O)N(C)CC4CCCN(C)C4)c3C)ncc1CC2 (configuration not stated),·,-17%,·,-15%,-2%
Cc1cc(C(=O)COc2cccnc2[N+](=O)[O-])c(C)n1Cc1cccs1,?,7.9µM*,15,?,-21%
C=C1CC(Cn2cc(Br)c(=O)[nH]c2=O)(c2ccc(-c3ccccc3)cc2)OC1=O (configuration not stated),?,?,-97*,2.8µM*,7.9µM*
O=C(CCCc1nc(-c2ccccc2)no1)NC1CCCC1,1%,-5%,11,-13%,-4%
CC(=O)N1CCN(c2ccnc3cc(Cl)ccc23)CC1,21%,-13%,?,i,-11%
O=C(c1ccccc1O)N1N=C(C(F)(F)F)CC1(O)c1ccc([N+](=O)[O-])cc1 (configuration not stated),-8%,-19%,-102*,·,·
O=C(/C=C/c1ccccc1)NC(=O)c1ccccc1O,13%,1%,5,·,·
C[C@H](O)[C@@H]1C(=O)N2CCc3c([nH]c4ccccc34)[C@@H]2C[C@@H]1N(C)C(=O)c1ccco1,·,-5%,23,16%,-9%
SMILES,HCV inh,FMDV inh,HCMV inh,VACV mCherry inh,VACV Venus inh
O=C(C[C@H]1CC[C@@H](NC(=O)C2CC2)[C@@H](CO)O1)NCc1ccccc1Cl,·,-23%,15,-7%,-2%
COC(=O)c1ccc(CNC(=O)C2CCC(=O)N(C3CCCCCC3)C2)cc1 (configuration not stated),-10%,2%,-24,·,·
CN(CC(=O)Nc1ccc(Cl)c(C(F)(F)F)c1)C(=O)CCCNC(=O)c1ccc(Cl)cc1,-11%,7%,21,·,·
Oc1cccc(Nc2cc3[nH]c(-c4ccccc4)cc3cn2)c1,·,·,-87*,·,·
COc1ccc(C(C)=O)cc1COc1ccccc1[N+](=O)[O-],6.3µM*,-16%,11,i,-13%
CCOC(=O)N1CCN(c2ncnc3c2cnn3-c2ccc(Cl)cc2)CC1,-9%,·,-24,·,·
Cc1cc(NC(=O)CCS(=O)(=O)c2nc(-c3ccccc3)cc(C(F)(F)F)n2)no1,10µM*,25µM*,-104*,·,?
COC(=O)c1cc2ccccc2c(-c2c(OC)c(C(=O)OC)cc3ccccc23)c1OC,10µM*,-24%,?,?,-18%
